The text below walks through data of PubChem BioAssay AID720567 (Broad Institute, 2013).

Measured potencies and affinities stand elsewhere. Activity calls are given as the source filed them. The rule behind the calls is not given here.

A short description of the assay: HEK293 cell cytotoxicity, dose response, cytotoxicity control, dry powder samples (AID 720567). The settings on record: plate reader; series mostly up to 15 µM.
Turning to `CC(=O)N[C@H]1[C@@H](O[C@@H]2OC(C[C@@H](O)C3O[C@@H](n4ccc(=O)[nH]c4=O)[C@H](O)[C@@H]3O)[C@H](O)[C@H](O)[C@H]2NC(=O)/C=C/CCCCCCCCCCC(C)C)O[C@H](CO)[C@@H](O)[C@@H]1O` (stereo partly drawn), the result was inactive. The value for `COc1ccc(CSc2nnc(-c3ccccc3)o2)cc1` was “inactive”; that for `c1ccc(CSc2nnc(-c3ccccc3)o2)cc1` was “inactive”.
